# Test results reported in the supplement of paper PMC3545927.
# This is one part of the list. No count for the full screen is at hand.
# Target: furin, P09958
# Test: furin cleavage Z-score vs untreated control; higher = more cleavage, active = 3.5 or more, inactive = 1 or less, 8 variable residues between constant flanks
# Outline: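 The cleavage Z-score is the log read count relative to furin-free reactions, lowess-adjusted and scaled by median absolute deviation. Counts came from sequencing DNA released from bead-bound 8-mer peptide–cDNA fusions after digestion with purified furin for 7.5, 15 or 30 min.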
# 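Further: purified furin at 1:10 enzyme:substrate in 50 mM HEPES pH 7.5.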
# furin, P09958, sequence (P09958 whole entry): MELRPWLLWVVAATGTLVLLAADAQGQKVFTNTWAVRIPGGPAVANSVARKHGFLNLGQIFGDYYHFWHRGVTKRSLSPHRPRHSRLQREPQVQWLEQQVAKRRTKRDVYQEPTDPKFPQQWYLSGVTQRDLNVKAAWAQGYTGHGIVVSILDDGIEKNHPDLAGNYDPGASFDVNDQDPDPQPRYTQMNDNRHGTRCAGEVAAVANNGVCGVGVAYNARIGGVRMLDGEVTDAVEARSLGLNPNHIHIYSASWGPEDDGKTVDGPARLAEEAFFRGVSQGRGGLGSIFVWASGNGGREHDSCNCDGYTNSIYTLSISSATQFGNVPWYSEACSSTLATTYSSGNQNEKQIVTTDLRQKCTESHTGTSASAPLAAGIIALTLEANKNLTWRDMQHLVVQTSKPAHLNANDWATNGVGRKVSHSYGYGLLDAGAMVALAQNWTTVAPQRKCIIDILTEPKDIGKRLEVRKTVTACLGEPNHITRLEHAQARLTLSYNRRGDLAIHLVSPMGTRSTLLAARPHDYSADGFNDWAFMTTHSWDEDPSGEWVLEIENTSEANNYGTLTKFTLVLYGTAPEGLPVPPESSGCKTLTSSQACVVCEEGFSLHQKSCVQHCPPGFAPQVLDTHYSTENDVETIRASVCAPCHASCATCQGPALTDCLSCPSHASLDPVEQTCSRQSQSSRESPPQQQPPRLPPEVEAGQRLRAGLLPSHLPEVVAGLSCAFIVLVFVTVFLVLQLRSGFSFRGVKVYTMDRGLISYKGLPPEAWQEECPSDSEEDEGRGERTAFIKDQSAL
Sequence,furin cleavage Z-score (7.5 min),furin cleavage Z-score (15 min),furin cleavage Z-score (30 min)
CAGARRSRRAAGNASASA [FS-422],7.16 (active),6.59 (active),5.19 (active)
CARGRRSPHTAGNASASA [FS-3252],7.13 (active),8.09 (active),6.93 (active)
CARGRKSPSKAGNASASA [FS-2673],-0.571 (inactive),-0.51 (inactive),-0.0739 (inactive)
CARGRRKTGEAGNASASA [FS-3251],-0.45 (inactive),-1.86 (inactive),0.0435 (inactive)
CAGARRSVIGAGNASASA [FS-1983],-0.924 (inactive),0.507 (inactive),-0.671 (inactive)
CARGRRDFPEAGNASASA [FS-2021],1.74,3.62 (active),3.22
CAGPSRQNRGAGNASASA [FS-1330],-0.197 (inactive),-0.893 (inactive),-0.697 (inactive)
CAGPGRPYRAAGNASASA [FS-784],-0.745 (inactive),0.68 (inactive),0.71 (inactive)
CAGVSRSCRAAGNASASA [FS-1005],3.78 (active),4.22 (active),5.16 (active)
CAMEECSQHIAGNASASA [HC1764],-0.598 (inactive),0.0833 (inactive),0.396 (inactive)
CAMRSPVFTDAGNASASA [HC763],0.639 (inactive),-0.615 (inactive),-0.411 (inactive)
CAFDVVCCSMAGNASASA [HC2107],-0.364 (inactive),0.607 (inactive),-0.057 (inactive)
CAGERPSGMFAGNASASA [HC913],1.14,-1.35 (inactive),-0.577 (inactive)
CATTPCSLSWAGNASASA [HC1885],1.37,1.04,0.14 (inactive)
CARGRRQPIPAGNASASA [HC190],0.155 (inactive),-0.409 (inactive),-0.134 (inactive)
CARGRRSRRAAGNASASA [FS-1062],5.6 (active),4.73 (active),4.94 (active)
CARGRRQKQNAGNASASA [FS-2418],0.749 (inactive),0.513 (inactive),0.917 (inactive)
CARGRRSHDPAGNASASA [FS-2674],0.899 (inactive),3.42,3.55 (active)
CARGRRGMKDAGNASASA [FS-2394],0.884 (inactive),1.5,2.14
CARPIRSRRAAGNASASA [FS-1563],11.5 (active),11.2 (active),9.54 (active)
CACPAGHAVGAGNASASA [HC746],-0.805 (inactive),-1.77 (inactive),0.00889 (inactive)
CAPLGNWFGCAGNASASA [HC433],1.65,0.567 (inactive),1.54

Sequence,furin cleavage Z-score (7.5 min),furin cleavage Z-score (15 min),furin cleavage Z-score (30 min)
CAHSSRLKRLAGNASASA [FS-1011],6.44 (active),7.96 (active),7.66 (active)
CAVKSRLKRLAGNASASA [FS-890],9.42 (active),12 (active),9.55 (active)
CAIKSLTERLAGNASASA [HC1497],-0.222 (inactive),-0.416 (inactive),-0.246 (inactive)
CADGMEECSQAGNASASA [HC1816],-0.375 (inactive),0.927 (inactive),0.477 (inactive)
CAMSECSQHLAGNASASA [HC1697],0.222 (inactive),0.351 (inactive),1.22
CAMEECSCHLAGNASASA [HC1740],0.898 (inactive),-0.945 (inactive),0.106 (inactive)
CALDSFDPLVAGNASASA [HC1287],0.861 (inactive),0.184 (inactive),1.88
CALEGEPGDPAGNASASA [HC1356],-0.565 (inactive),0.288 (inactive),0.927 (inactive)
CAKMRRKKRFAGNASASA [FS-1459],7.33 (active),9.76 (active),8.97 (active)
CALNEIKKRFAGNASASA [FS-352],0.841 (inactive),-1.42 (inactive),-0.561 (inactive)
CAGSIRKKRFAGNASASA [FS-1457],6.25 (active),7.01 (active),6.64 (active)
CAYKRYISWCAGNASASA [HC578],0.0156 (inactive),0.474 (inactive),1.13
CANLKCPCQVAGNASASA [HC1215],-0.928 (inactive),-0.942 (inactive),-0.8 (inactive)
CASQQRQYRSAGNASASA [FS-564],2.45,5.55 (active),5.41 (active)
CAMSTWSKRSAGNASASA [FS-464],0.45 (inactive),1.32,1.43
CASSTRSKRSAGNASASA [FS-874],11.9 (active),11.3 (active),10 (active)
CASQFRSKRSAGNASASA [FS-1085],9.98 (active),9.45 (active),7.11 (active)
CAFWVRSKRSAGNASASA [FS-590],9.47 (active),8.07 (active),7.6 (active)
CAASLAGTHGAGNASASA [HC539],0.00941 (inactive),3.06,1.2
CADTPCSAHLAGNASASA [HC2471],-1.99 (inactive),-1.52 (inactive),-0.796 (inactive)
CALLLTTTQWAGNASASA [HC493],-0.815 (inactive),-0.0284 (inactive),0.00617 (inactive)
